{
  "source": "PubChem BioAssay (NCATS)",
  "note": "Inconclusive results are not listed. The source made the active and inactive calls. Calls follow the shape of the full dose curve.",
  "data": [
    {"target": "Thyroid hormone receptor beta (Homo sapiens) (UniProt P10828)", "sequence (P10828 whole entry, looked up)": "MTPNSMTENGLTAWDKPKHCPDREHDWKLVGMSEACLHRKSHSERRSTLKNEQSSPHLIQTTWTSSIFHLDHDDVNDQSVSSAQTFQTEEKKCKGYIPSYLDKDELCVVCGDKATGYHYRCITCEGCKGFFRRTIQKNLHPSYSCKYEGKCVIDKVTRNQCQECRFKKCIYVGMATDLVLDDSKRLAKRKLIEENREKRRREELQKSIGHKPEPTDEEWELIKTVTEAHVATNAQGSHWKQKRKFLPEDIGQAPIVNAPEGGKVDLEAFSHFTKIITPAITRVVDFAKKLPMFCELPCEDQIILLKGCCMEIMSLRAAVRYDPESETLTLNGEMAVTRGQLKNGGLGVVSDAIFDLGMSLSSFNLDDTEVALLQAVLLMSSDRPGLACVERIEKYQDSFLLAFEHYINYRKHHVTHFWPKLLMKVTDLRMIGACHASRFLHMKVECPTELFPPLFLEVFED", "test": "qHTS assay for small molecule agonists of thyroid hormone receptor beta signaling (AID 588545)", "conditions": "TR-UAS-bla GripTite HEK 293, beta-lactamase ratio, agonist mode, 18 h, percent of T3 response, DMSO as zero; series mostly up to 76.7 µM; activation: at the top concentration", "excerpt": "NIH Chemical Genomics Center [NCGC]\nU.S. Environmental Protection Agency [EPA]\nNational Institutes of Environmental Health Sciences [NIEHS]\nNational Toxicology Program [NTP]\nThyroid hormone receptor (TR) belongs to nuclear hormone receptor superfamily. There are two subtypes for TR: TR-alpha and TR-beta. TR-beta plays a major role in regulating plasma cholesterol levels and it mediates the biological activities of thyroid hormone. Screening environmental chemicals on TR-beta signaling will provide important information for the mechanism of compound action.\nNCGC Assay Protocol Summary\nUsing a beta-lactamase reporter-gene under control of the TR response element, a cell-based assay [GeneBLAzer TR-UAS-bla-GripTite assay developed by Invitrogen] was used to measure TR-beta signaling in agonist mode. TR-UAS-bla-GripTite HEK 293 cells were used with assay medium containing 2% charcoal/dextran FBS, 0.1 mM NEAA and 1 mM sodium pyruvate. The assay was performed in clear bottom black Greiner 1536-well plates. T3 was used as a positive control in the screen. Library compounds were measured for their ability to stimulate the reporter gene activity. Compounds were screened in a titration series in 1536-well format. The fluorescence intensity (405 nm excitation, 460/530 nm emission) was measured using an EnVision plate reader. Data was normalized relative to T3 control (10 nM, 100%), and DMSO only wells (basal, 0%). Concentration-response titration points for each compound were fitted to the Hill equation yielding concentrations of half-maximal stimulation (EC50) and maximal response (efficacy) values.\nqHTS protocol for TR-beta beta-lactamase assay in agonist mode\n[Step] [Parameter] [Value] [Description]\n1. Reagent; 6 uL; 2500 cells/well\n2. Incubation; 37 C for 4 hrs\n- Dose response; start 3.8 uM, 1:3 dilutions, duplicates in first column\n- Two columns of each 10 and 0.4 nM (finals) concentrations.\n5. Incubation; 37 C for 18 hrs\n6. Detection reagent; 1 uL of CCF4-dye\n7. Incubation; RT for 2 hrs\n8. Detection; Fluorescence; Envision plate reader", "values": [
      {"compound": "N=C(N)c1ccc(OCCCCCOc2ccc(C(=N)N)cc2)cc1", "outcome": "inactive"},
      {"compound": "CC(=O)Oc1ccccc1C(=O)Nc1ncc([N+](=O)[O-])s1", "activation": "-21.9% (inactive)"},
      {"compound": "OC(Cn1cncn1)(Cn1cncn1)c1ccc(F)cc1F", "activation": "-18.7% (inactive)"},
      {"compound": "Cc1ncc([N+](=O)[O-])n1CCO", "activation": "-7.25% (inactive)"},
      {"compound": "CC(=O)[C@H]1CC[C@H]2[C@@H]3CCC4=CC(=O)CC[C@]4(C)[C@H]3CC[C@]12C", "outcome": "inactive"},
      {"compound": "CCc1cc(C(N)=S)ccn1", "outcome": "inactive"},
      {"compound": "N[C@@H](Cc1ccc(O)c(O)c1)C(=O)O", "activation": "-0.733% (inactive)"},
      {"compound": "CN(C)c1ccc(C(=C2C=CC(=[N+](C)C)C=C2)c2ccc(N(C)C)cc2)cc1", "activation": "26.4% (inactive)"},
      {"compound": "Cc1cc(NS(=O)(=O)c2ccc(N)cc2)no1", "activation": "-11.2% (inactive)"},
      {"compound": "Cc1nnc(NS(=O)(=O)c2ccc(N)cc2)s1", "activation": "-16% (inactive)"},
      {"compound": "CC1=NN(c2ccccc2)C(=O)C1", "outcome": "inactive"},
      {"compound": "S=P(N1CC1)(N1CC1)N1CC1", "activation": "-4.62% (inactive)"},
      {"compound": "NNC(=O)c1ccncc1", "activation": "-5.07% (inactive)"},
      {"compound": "C[C@]12C=CC(=O)C=C1CC[C@@H]1[C@@H]2C(=O)C[C@@]2(C)[C@H]1CC[C@]2(O)C(=O)CO", "activation": "-20.1% (inactive)"},
      {"compound": "NC(N)=NC(N)=NCCc1ccccc1", "activation": "-6.96% (inactive)"},
      {"compound": "COc1ccc2cc3[n+](cc2c1OC)CCc1cc2c(cc1-3)OCO2", "activation": "3.8% (inactive)"},
      {"compound": "Cc1noc(NS(=O)(=O)c2ccc(N)cc2)c1C", "outcome": "inactive"},
      {"compound": "O=C(N[C@H](CO)[C@H](O)c1ccc([N+](=O)[O-])cc1)C(Cl)Cl", "outcome": "inactive"},
      {"compound": "O=C(O)c1cc(=O)[nH]c(=O)[nH]1", "activation": "-11.1% (inactive)"},
      {"compound": "Cc1ccnc2c1NC(=O)c1cccnc1N2C1CC1", "activation": "6.68% (inactive)"}
    ]}
  ]
}
